Sampled rows, rich in hits. Any-hit rate of the full collection: about 27%.
Cav3 T inh – inhibitors of human Cav3.2 T-type calcium channel; 4% of 100,000 active; O95180; AID 449739; B-score at 10 µM; Cav3.2-expressing cells, Fluo-4 calcium fluorescence FDSS; stronger effect = lower value;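 active = single-dose well whose peak fluorescence ratio is a statistical outlier from its plate by either plate-standardised score or position-corrected B-score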
CYP2C9 act – increases human cytochrome P450 2C9 activity; AID 1024; P11712; activation factor at 5 µM; recombinant CYP2C9, luciferin-H conversion, luminescence; stronger effect = higher value; factor 1 = untreated enzyme, 0 = blocked; 1.4% of 96,000 active;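 active = activation factor of 2 or more for CYP2C9 at a 5 µM dose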
CYP2C19 inh – blocks human cytochrome P450 2C19 | AID 778 | inhibition, % at 5 µM | CYP2C19 Supersomes, luciferin-H EGE luminescence, 30 min | 21% of 96,000 active;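 active = CYP2C19 inhibition above a set limit at 5 µM in the primary screen, cut at about 50% in these data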
Target sequence (P33261 whole entry, looked up): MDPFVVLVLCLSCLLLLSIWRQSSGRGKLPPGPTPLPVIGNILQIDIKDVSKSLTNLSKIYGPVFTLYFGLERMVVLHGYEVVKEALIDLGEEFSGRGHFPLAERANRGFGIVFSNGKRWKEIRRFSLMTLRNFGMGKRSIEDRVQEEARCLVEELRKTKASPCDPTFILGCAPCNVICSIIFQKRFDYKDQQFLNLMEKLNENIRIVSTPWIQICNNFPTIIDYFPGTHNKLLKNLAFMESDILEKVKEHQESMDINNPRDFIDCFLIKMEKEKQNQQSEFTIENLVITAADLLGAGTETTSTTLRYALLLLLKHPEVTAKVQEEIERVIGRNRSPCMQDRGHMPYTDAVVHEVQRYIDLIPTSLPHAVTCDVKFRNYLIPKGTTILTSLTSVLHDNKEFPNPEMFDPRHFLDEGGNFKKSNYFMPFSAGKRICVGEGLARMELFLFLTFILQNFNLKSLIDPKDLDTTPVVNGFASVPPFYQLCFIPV
CYP2C19 activ – activators of human cytochrome P450 2C19; P33261; recombinant CYP2C19, luciferin-H EGE luminescence; stronger effect = higher value; 0 = fully inhibited enzyme, 1 = untreated enzyme; activation factor at 5 µM; 96,000 tested, under 10 active;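 active = activation factor of at least 2 at 5 µM in the primary screen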
CYP2C9 inh – inhibitors of human CYP2C9; CYP2C9 Supersomes, luciferin-H conversion, luminescence; AID 777; 20% of 96,000 active; P11712; inhibition, % at 5 µM;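 active = blocking of liver enzyme CYP2C9 beyond about 50% at 5 µM, limit read from the data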
Large screens that a line does not name were inactive.

COc1cc(S(=O)(=O)NC2CCCC2)ccc1F	CYP2C19 inh 90
Cc1cc(C)c2c(CC(=O)NCc3ccco3)coc2c1	CYP2C19 inh 89
CCOC(=O)c1sc(NC(=O)Cn2nnc3sc4c(c3c2=O)CCCC4)nc1C	Cav3 T inh -4.6, CYP2C9 inh 55
Cc1occc1C(=O)OCC(=O)Nc1ccc(F)cc1	CYP2C19 inh 86
Cc1ccc2c(CC(=O)NCC3COc4ccccc4O3)coc2c1 (stereo not drawn)	Cav3 T inh -6.6, CYP2C19 inh 99.7, CYP2C9 inh 95.3
O=C(Nc1ccc(Oc2ccc(NC(=O)C3CCCO3)cc2)cc1)C1CCCO1 (stereo not drawn)	CYP2C9 inh 54
COC(=O)c1cc(NC(=O)C2COc3ccccc3O2)ccc1Cl (stereo not drawn)	CYP2C19 inh 95, CYP2C9 inh 72
O=C(Cn1ncc2c1-c1ccccc1OC2)N1CCN(c2ccccn2)CC1	none
CSc1ccc(NC(=O)NCCN2CCc3ccccc3C2)cc1	none
CCCCCCOC(=O)C(C#N)c1nc2ccccc2nc1N1CCCCC1 (stereo not drawn)	Cav3 T inh -5.3
CCOc1ccccc1NC(=O)Cc1coc2cc(C)ccc12	CYP2C19 inh 94.6, CYP2C9 inh 89.9
O=C(CN1C(=O)c2ccccc2C1=O)Nc1sc2c(c1C(=O)NCC1CCCO1)CCC2 (stereo not drawn)	none
OCc1cccnc1	none (no result: CYP2C9 act, CYP2C19 inh, CYP2C19 activ, CYP2C9 inh)
Cc1cc(C(=O)OCC(=O)NCc2ccco2)c(C)n1-c1ccc(F)cc1	Cav3 T inh -4.4
COc1cccc(/C=N/NC(=O)CO/N=C(\C)c2cccs2)c1OC	none (no result: Cav3 T inh)
CC(OC(=O)c1ccc2ccccc2n1)C(=O)Nc1ccc(N2CCOCC2)cc1 (stereo not drawn)	none
COc1ccc(C2CC(=O)c3c(O)cc(O)cc3O2)c(CC=C(C)C)c1OC (stereo not drawn)	none (no result: CYP2C9 act, CYP2C19 inh, CYP2C19 activ, CYP2C9 inh)
CCOCCCNC(=O)c1cc2c(-c3ccc(Cl)cc3)nn(C)c2s1	CYP2C19 inh 61.3
Cc1ccc(C(=O)N/C(=C/c2cccs2)C(=O)N2CCCCCC2)cc1	CYP2C9 inh 51.1
CC(Oc1ccc(Cl)cc1Cl)C(=O)Nc1ncccn1 (stereo not drawn)	CYP2C19 inh 69
COc1ccc(S(=O)(=O)N2CCCC2C(=O)Nc2ccc(C(C)=O)cc2)cc1 (stereo not drawn)	CYP2C19 inh 57
O=C(N/N=C/c1ccc(Cl)cc1)Nc1ccccc1	Cav3 T inh -6.5
O=C(CSc1nnnn1C1CCCCC1)Nc1cccc(NC(=O)c2ccco2)c1	CYP2C19 inh 69, CYP2C9 inh 77
O=C(OC1CCc2ccccc2C1=O)c1ccccc1O (stereo not drawn)	CYP2C19 inh 82, CYP2C9 inh 90
COc1ccc(C(c2nnnn2CCc2ccccc2)N2CCN(C3CCCC3)CC2)cc1 (stereo not drawn)	none
Cc1cccc(N(CC(=O)NCc2ccco2)C(=O)CCC(=O)Nc2ccccn2)c1	CYP2C19 inh 58
Cc1ccc(C)c2[nH]c(=O)c(CCNC(=O)C(C)C)cc12	none (no result: Cav3 T inh)
CN(C)S(=O)(=O)N(CC(=O)NCc1ccccc1)c1ccccc1	CYP2C19 inh 67.0
CCSc1nnc(NC(=O)c2c(-c3ccccc3Cl)noc2C)s1	CYP2C19 inh 100, CYP2C9 inh 95
CC1=CC(c2ccc(Cl)cc2)n2nc(NS(=O)(=O)c3ccc(C)cc3)nc2N1 (stereo not drawn)	CYP2C9 inh 70
O=C(CSc1ncn[nH]1)NCCC(c1ccccc1)c1ccccc1	CYP2C19 inh 82.6, CYP2C9 inh 65.4
Nc1nnc(COc2ccccc2)s1	none (no result: CYP2C9 act, CYP2C19 inh, CYP2C19 activ, CYP2C9 inh)
C=CCOc1ccc(CNC(C)(C)C)cc1OC	none
Cc1noc(C)c1CN1C(=O)NC(Cc2ccccc2)(Cc2ccccc2)C1=O	none
COC(=O)CCN(C(=O)C12CC3CC(CC(C3)C1)C2)c1ccccn1	none
O=C(Nc1cnn(Cc2ccc(Cl)cc2)c1)c1ccc([N+](=O)[O-])cc1	none
O=C(CN1CCN(C2CCCCC2)CC1)c1ccc2cc[nH]c2c1	none (no result: Cav3 T inh)
COc1ccc(CN(C2CCCC2)S(=O)(=O)c2ccc(-n3cnnn3)c(OC)c2)cc1OC	none
O/C(=C\Sc1nnc(Cc2ccccc2)o1)c1ccc(F)cc1	CYP2C9 inh 96.4
Cc1nn(Cc2c(F)c(F)c(F)c(F)c2F)c(C)c1NC(=O)c1ccc(COc2ccc(F)cc2)o1	Cav3 T inh -4.9
O=C1CCc2cc(S(=O)(=O)N3CCN(c4ccccc4F)CC3)ccc2N1	none
COCCN1CCn2c(nc3cc(NC(=O)c4cccs4)ccc32)C1	none
CCOC(=O)c1nn(-c2ccc(C)cc2)c(C)c1C(C)=O	CYP2C19 inh 87.6
CCCC(=O)Nc1ccccc1NC(=O)CN(C)S(=O)(=O)c1ccccc1	CYP2C9 inh 58
CCn1c(NCc2ccco2)nc2c1c(=O)n(C)c(=O)n2C	none (no result: CYP2C9 act, CYP2C19 inh, CYP2C19 activ, CYP2C9 inh)
COC(=O)c1ccccc1S(=O)(=O)N1Cc2cc([N+](=O)[O-])ccc2Oc2ccccc21	CYP2C19 inh 100.4, CYP2C9 inh 61.5
CN(C)c1nc(OCCNC(=O)COc2ccc(Cl)cc2Cl)nc(N2CCOCC2)n1	CYP2C9 inh 82
CCN1C(=O)c2cccc3c(S(=O)(=O)Nc4ccccc4)ccc1c23	CYP2C19 inh 60, CYP2C9 inh 100
CCc1[nH]nc2c1C1(C(=O)N(Cc3ccccc3)c3ccccc31)C(C#N)=C(N)O2 (stereo not drawn)	CYP2C19 inh 85, CYP2C9 inh 88
COc1ccc(S(=O)(=O)NC(C)C(=O)Nc2ccccc2F)cc1 (stereo not drawn)	none
CC(NC(=O)c1cccc(Cn2cc([N+](=O)[O-])cn2)c1)c1ccc(C(C)(C)C)cc1 (stereo not drawn)	Cav3 T inh -4.3, CYP2C19 inh 61, CYP2C9 inh 81
CCCS(=O)(=O)N1CCCC(C(=O)N2CCN(C(=O)OCC)CC2)C1 (stereo not drawn)	none
Cc1nc2ncnn2c(C)c1CCC(=O)NCCc1ccccc1	none
Cc1ccc(S(=O)(=O)/N=c2\sccn2C)cc1	CYP2C9 act 2.2
N#Cc1cc([N+](=O)[O-])ccc1Oc1cccc(/C=N/NC(=O)c2cccc(Cl)c2)c1	none
CCN(Cc1ccccc1)C(=O)CCCOc1ccccc1	CYP2C19 inh 73.4
CCN(CC)S(=O)(=O)c1cccc(C(=O)OCC(=O)c2ccc3c(c2)NC(=O)CO3)c1	none
CCc1nc2sc(C)c(C)c2c(=O)n1CCO	none
CC(=O)c1ccc(OCCCC(=O)OCc2nnc(-c3ccc(Cl)cc3)o2)cc1	CYP2C9 act 2
O=C(CN1CCN(S(=O)(=O)c2ccc(F)cc2)CC1)Nc1ccc2c(c1)OCO2	none (no result: Cav3 T inh)
O=C(OCc1c(F)cccc1Cl)c1cnccn1	none (no result: Cav3 T inh)
O=C(O)COc1ccc(S(=O)(=O)c2ccc(OCC(=O)O)cc2)cc1	none (no result: Cav3 T inh)
CCCOc1ccc(CC(=O)NCc2ccco2)cc1OC	CYP2C19 inh 63
CC(C)Sc1nc(N2CCOCC2)c2c(c1C#N)CC(C)(C)SC2	CYP2C19 inh 70, CYP2C9 inh 95

Compound activity: PubChem, several laboratories
